This note sets out measurements from PubChem BioAssay (Tox21).

Inconclusive results are not listed. Entries that show only a call come without a potency. Unmarked numbers belong to inactive results. The source made the active and inactive calls. Calls follow the shape of the dose curve; as a rule, active = well fitted curve in the direction sought with a large enough effect in the repeat runs; inconclusive = weak or mixed curves; inactive = no such curve, though single readings can be large; an effect the other way counts as inactive or inconclusive.
Potency is read from the fitted curve at half-maximal effect.

Nuclear receptor subfamily 1 group I member 3 (Homo sapiens), sequence (Q14994 whole entry, looked up): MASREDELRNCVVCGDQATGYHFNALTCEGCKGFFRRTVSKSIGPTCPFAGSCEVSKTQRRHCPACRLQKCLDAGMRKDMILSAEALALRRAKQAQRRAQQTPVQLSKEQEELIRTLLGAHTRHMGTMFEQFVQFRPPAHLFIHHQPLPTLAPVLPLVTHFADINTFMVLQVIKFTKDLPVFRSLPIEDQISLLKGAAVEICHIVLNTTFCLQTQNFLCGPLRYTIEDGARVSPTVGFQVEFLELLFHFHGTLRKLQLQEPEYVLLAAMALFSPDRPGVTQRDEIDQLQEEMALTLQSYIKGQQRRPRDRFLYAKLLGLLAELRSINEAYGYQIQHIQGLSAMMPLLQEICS

Tested on in the first assay: not listed separately
The assay is described as follows: qHTS assay to identify small molecule agonists of the constitutive androstane receptor (CAR) signaling pathway - cell viability counter screen (AID 1224836). Also: nearly all actives have a fitted effect of over 45% in size. The conditions noted are these: HepG2-CYP2B6-hCAR viability, CellTiter-Fluor, 23 h, PK11195 added to every well; series mostly up to 92.4 µM. In short, it runs like this: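 Using CellTiter-Fluor, viability of HepG2 cells harbouring hCAR and CYP2B6-2.2kb was measured following 23 h incubation with a 15-concentration compound series plus PK11195 (0.75 uM final).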
(In qHTS, concentration-response curves come from the screen itself.)
In the case of `Clc1cccnc1`, the Potency entry was “inactive”.

Take `C=C[C@](C)(O)CC[C@@H]1[C@@]2(C)CCCC(C)(C)[C@@H]2CC[C@@]1(C)O`: the Potency was 61.1 µM (active).

As for `Clc1ccc(C(Cn2ccnc2)OCc2c(Cl)cccc2Cl)c(Cl)c1` (centres undefined), the Potency result was “inactive”. Take `Cc1nc(Nc2ncc(C(=O)Nc3c(C)cccc3Cl)s2)cc(N2CCN(CCO)CC2)n1`: the Potency was 7.5 µM (active). The same measure, in the same setting: to `Clc1nc2ccccc2s1` belongs “inactive”; to `O=C(O)CCn1c2c(c3ccccc31)C[C@H](NS(=O)(=O)c1ccc(F)cc1)CC2`, “inactive”. Same read-out and setting: to `CC(C)=CC1CC(C)CCO1` (centres undefined) belongs “inactive”.

For the molecule `S=C(SSSSSSC(=S)N1CCCCC1)N1CCCCC1`, the Potency is 8.48 µM (active). With `CCC(=O)CC(C)CC` (centres undefined), the viability change, negative = cytotoxic was -0.276% [at 0.349 µM]. For the molecule `O=Cc1ccc(F)cc1`, the Potency entry is “inactive”. Same read-out and setting: to `CCOC(=O)N1CCC(=C2c3ccc(Cl)cc3CCc3cccnc32)CC1` belongs “inactive”. On the same count and under the same terms, to `Cc1ccc(CCn2c3c(c4cc(Cl)ccc42)CN(C)CC3)cn1` belongs “inactive”.

As for `Clc1ccccc1CN1CCc2sccc2C1`, the Potency entry was “inactive”. `Cc1cn[nH]c1`: the Potency result was “inactive”. On the same count and under the same terms, to `CCOB(OCC)OCC` belongs “inactive”.

Consider `CCCCC(CC)COC(=O)c1ccc(O)cc1` (centres undefined), for which the Potency entry is “inactive”. On the same count and under the same terms, to `CC(=O)Nc1ccc(O)cc1` belongs “inactive”; to `NC(=O)c1nc(-c2cccc(-c3cc(F)ccc3OCC(F)(F)C(F)(F)F)c2)n[nH]1`, 61.1 µM (active); to `C=CC(=C)CCC=C(C)C`, “inactive”. On the same count and under the same terms, to `c1ccc(Sc2ccccc2)cc1` belongs “inactive”; to `CC(CN(C)C)CN1c2ccccc2CCc2ccccc21` (centres undefined), “inactive”. The same measure, in the same setting: to `CN(C)CCCN1c2ccccc2CCc2ccccc21` belongs 30.6 µM (active). On to `CCOC(=O)C1=C(C)NC(C)=C(C(=O)OCC)C1c1ccccc1/C=C/C(=O)OC(C)(C)C`, for which the Potency entry is “inactive”.

As to `Oc1c(Br)cc(Br)c2cccnc12`, the Potency result was “inactive”.

Take `O=C1c2c(O)ccc(O)c2C(=O)c2c(NCCNCCO)ccc(NCCNCCO)c21`: the Potency is 3.76 µM (active). Consider `CCCCCCCC(C)=O`, for which the Potency entry is “inactive”.

As to `C=CCCCCCCC=C`, the Potency entry is “inactive”.

In the case of `Cc1cc(C)c(C=O)c(C)c1`, the Potency entry is “inactive”.

On to `C/C=C/C=N/NC(=O)c1ccncc1`, for which the Potency result was “inactive”. Take `CCCCCCC(C)Nc1ccc(Nc2ccccc2)cc1` (centres undefined): the Potency entry is “inactive”.

Tested on in the next assay: not listed separately
Kind of assay: qHTS assay to identify small molecule antagonists of the constitutive androstane receptor (CAR) signaling pathway - cell viability counter screen (AID 1224837). Also: nearly all actives have a fitted effect of over 45% in size. The note with it: HepG2-CYP2B6-hCAR viability, CellTiter-Fluor, 23 h, co-treated with 50 nM CITCO; series mostly up to 92.4 µM. An outline of the steps: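 Using CellTiter-Fluor, viability is scored in HepG2 cells stably carrying hCAR and a 2.2kb CYP2B6 reporter after 23 hr compound exposure across 15 concentrations, with CITCO present at 50 nM.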
Turning to `Clc1cccnc1`, the Potency result is “inactive”. Consider `CC(O)C#CC(C)O` (centres undefined), for which the Potency is 53.9 µM (active). Take `Clc1nc2ccccc2s1`: the Potency entry was “inactive”. The same measure, in the same setting: as for `COCC(=O)O[C@]1(CCN(C)CCCc2nc3ccccc3[nH]2)CCc2cc(F)ccc2[C@@H]1C(C)C`, the figure is 29.8 µM (active); as for `O=C(O)CCn1c2c(c3ccccc31)C[C@H](NS(=O)(=O)c1ccc(F)cc1)CC2`, “inactive”; as for `CC(C)=CC1CC(C)CCO1` (centres undefined), “inactive”.

As for `S=C(SSSSSSC(=S)N1CCCCC1)N1CCCCC1`, the Potency was 7.56 µM (active).

As to `CCC(=O)CC(C)CC` (centres undefined), the activity change, negative = cytotoxicity is 5.84% [at 0.349 µM]. Consider `O=Cc1ccc(F)cc1`, for which the Potency result was “inactive”. For the molecule `Clc1ccccc1CN1CCc2sccc2C1`, the Potency result is “inactive”. As to `Cc1cn[nH]c1`, the Potency result was “inactive”.

In the case of `CCOB(OCC)OCC`, the Potency entry is “inactive”. On the same count and under the same terms, as for `CCCCC(CC)COC(=O)c1ccc(O)cc1` (centres undefined), the entry is “inactive”; as for `CC(=O)Nc1ccc(O)cc1`, “inactive”; as for `c1ccc(Sc2ccccc2)cc1`, “inactive”. As for `CC(CN(C)C)CN1c2ccccc2CCc2ccccc21` (centres undefined), the Potency result was “inactive”.

Turning to `CN(C)CCCN1c2ccccc2CCc2ccccc21`, the Potency result was “inactive”.

For the molecule `Oc1c(Br)cc(Br)c2cccnc12`, the Potency entry is “inactive”.

As for `CCC(C)(C)c1cc(O)c(C(C)(C)CC)cc1O`, the Potency result is “inactive”. With `O=C1c2c(O)ccc(O)c2C(=O)c2c(NCCNCCO)ccc(NCCNCCO)c21`, the Potency is 4.22 µM (active). Still for that read-out and setting: to `CCCOc1sc(C(=O)N2CCC(c3cc(CN)ccc3F)CC2)c(C)c1Br` belongs 62.8 µM (active); to `CCCCCCCC(C)=O`, “inactive”. On the same count and under the same terms, as for `C=CCCCCCCC=C`, the entry is “inactive”.

On to `CC(=O)OC(OC(C)=O)c1ccc([N+](=O)[O-])o1`, for which the Potency was 62.2 µM (active).

For the molecule `Cc1cc(C)c(C=O)c(C)c1`, the Potency result is “inactive”.

Take `C/C=C/C=N/NC(=O)c1ccncc1`: the Potency result was “inactive”. On the same count and under the same terms, as for `CCCCCCC(C)Nc1ccc(Nc2ccccc2)cc1` (centres undefined), the entry is “inactive”; as for `COc1ccc(-n2nc(CCC(=O)N(C)O)cc2-c2ccc(Cl)cc2)cc1`, “inactive”.

A further assay has as its target Nuclear receptor subfamily 1 group I member 3 (Homo sapiens) (UniProt Q14994). Kind of assay: qHTS assay to identify small molecule antagonists of the constitutive androstane receptor (CAR) signaling pathway (AID 1224838). Also: nearly all actives have a fitted effect of over 40% in size. The conditions noted are these: HepG2-CYP2B6-hCAR luciferase, CITCO-stimulated, 24 h; series mostly up to 92.4 µM. An outline of the steps: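 Reporter luminescence was quantified after 24 h exposure of hCAR/CYP2B6-2.2kb double-stable HepG2 cells to compounds at 15 concentrations in the presence of 50 nM CITCO final.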
Turning to `C=C[C@](C)(O)CC[C@@H]1[C@@]2(C)CCCC(C)(C)[C@@H]2CC[C@@]1(C)O`, the Potency entry is “inactive”. Same read-out and setting: as for `CC(O)C#CC(C)O` (centres undefined), the figure is 48.1 µM (active); as for `Cc1nc(Nc2ncc(C(=O)Nc3c(C)cccc3Cl)s2)cc(N2CCN(CCO)CC2)n1`, 9.44 µM (active). On to `COCC(=O)O[C@]1(CCN(C)CCCc2nc3ccccc3[nH]2)CCc2cc(F)ccc2[C@@H]1C(C)C`, for which the Potency was 29.8 µM (active). On the same count and under the same terms, to `CCOC(=O)N1CCC(=C2c3ccc(Cl)cc3CCc3cccnc32)CC1` belongs “inactive”; to `Cc1ccc(CCn2c3c(c4cc(Cl)ccc42)CN(C)CC3)cn1`, “inactive”; to `C=CC(=C)CCC=C(C)C`, 61.1 µM (active). On the same count and under the same terms, as for `CCOC(=O)C1=C(C)NC(C)=C(C(=O)OCC)C1c1ccccc1/C=C/C(=O)OC(C)(C)C`, the entry is “inactive”; as for `CCC(C)(C)c1cc(O)c(C(C)(C)CC)cc1O`, “inactive”; as for `CC(=O)OC(OC(C)=O)c1ccc([N+](=O)[O-])o1`, 55.4 µM (active). As for `COc1ccc(-n2nc(CCC(=O)N(C)O)cc2-c2ccc(Cl)cc2)cc1`, the Potency entry is “inactive”.
